Source: PubChem BioAssay
Calls of active or inactive are those of the source. Rule as the data show it: active = inhibition above about 31%; inactive = the rest.

Test: reversal of MRP1-mediated doxorubicin resistance, pilot screen, H69AR cells, doxorubicin co-treatment (AID 601)
Settings: H69AR cells, CellTiter-Glo, 72 h; compound alone cytotoxicity; at 10 µM
For `CCn1c(SCC(=O)Nc2nnc(C)s2)nnc1-c1ccncc1`, the viability was 95.5%. In the case of `O=C1CN(Cc2ccccc2)C(=NCc2ccco2)S1`, the viability is reported as 86.7%. In the case of `COc1ccc(NC(=O)c2cc(C(C)C)on2)c(OC)c1`, the viability is reported as 88%. For `COc1ccc(N2CCN(CCCNC(=O)C3(S(=O)(=O)c4ccc(Cl)cc4)CC3)CC2)cc1`, the viability was 83.1%. In the case of `O=c1oc2ccccc2c2c1ncn2-c1ccccc1`, the viability is reported as 89.1%. `O=C(Cn1ncc2ccccc21)N1CCN(c2cccc(C(F)(F)F)c2)CC1` showed a viability of 87.1%. With `O=C(NCc1ccccn1)c1cccs1` the viability was 105%. For `O=C(NC1CCCC1)C1CC1c1ccccc1` (stereo not given), the viability was 98.3%. With `CCNc1nc(N2CCOCC2)nc(N(c2ccccc2)c2ccccc2)n1` the viability was 84.2%. `Cc1ccc(S(=O)(=O)N(C)Cc2cc3ccccc3[nH]c2=O)cc1` showed a viability of 91.5%. For `COc1ccc(S(=O)(=O)N2CCN(CC(=O)Nc3ccc(C)c(F)c3)CC2)cc1`, the viability was 25.5%. Compound `CC(C)(C)C(=O)/C=C(\N)c1ccccn1` has a viability of 100%. For `O=c1c2cc(N3CCOCC3)ccc2[nH]c(=S)n1CCCN1CCCCC1`, the viability was 95.9%. `O=C(CC1CCS(=O)(=O)C1)Nc1ccc[nH]c1=O` (stereo not given) gave a viability of 106%. In the case of `CCC(=O)c1ccc(OC(=O)c2ccc(Br)o2)cc1`, the viability is reported as 108%. For `CC1CCN(CCn2c(=S)[nH]c3ncccc3c2=O)CC1`, the viability was 104%. `CC(C)CC(=O)CN1C(=O)C2(OCCO2)c2ccccc21` showed a viability of 89.6%. Compound `CS(=O)(=O)c1ccc2nc(NC(=O)CCC(=O)c3cccs3)sc2c1` has a viability of 69.8%. Work on `O=S(=O)(NCc1cn2ccsc2n1)c1ccc2c(c1)OCCO2` yielded a viability of 105%. For `CC1(CC(=O)O)C(=O)N=C2C=CC=CN21` (stereo not given), the viability was 89.4%. `CCN(CC)S(=O)(=O)c1cccc(-c2nnc(SCC(N)=O)n2CCc2ccccc2)c1` gave a viability of 74.7%. `CC1(C)Cc2noc(N)c2C(C)(C)N1O` gave a viability of 95.6%. `CCOc1ccc(Cc2nn[nH]n2)cc1` gave a viability of 101%. `CC(C)NC(=O)CSc1nnc(-c2ccc(C(C)(C)C)cc2)n1C` showed a viability of 103%. With `C=CCC(NCc1ccco1)c1ccc(OC)cc1OC` (stereo not given) the viability was 93%. In the case of `CCN(c1cccc(C(F)(F)F)c1)S(=O)(=O)c1ccc2c(c1)CCN2C(=O)C1CC1`, the viability is reported as 82.5%. In the case of `COc1ccc(OC)c(S(=O)(=O)N2CCC(C(=O)NCC3CCCO3)CC2)c1` (stereo not given), the viability is reported as 98.9%. `Cn1c(COc2ccc(Cl)cc2)nnc1SCC(=O)NC1CCCCC1` showed a viability of 103%. With `CCN(c1c(C)n(C)n(-c2ccccc2)c1=O)S(C)(=O)=O` the viability was 95.6%. `CCc1nc(N)c(C#N)c(-c2ccc(OC)c(OC)c2)c1C` gave a viability of 87.2%. `CSCCC(NC(=O)c1occc1C)C(=O)O` (stereo not given) gave a viability of 103%. In the case of `Cc1cccc(N2CCN(S(=O)(=O)c3ccc4c(c3)CCC(=O)N4)CC2C)c1` (stereo not given), the viability is reported as 73.6%. Compound `c1cnn(-c2cc(N3CCOCC3)ncn2)c1` has a viability of 93%. `Cc1cccc(NC(=O)COc2ccc(Br)cc2)n1` showed a viability of 99.4%. `CCOC(=O)c1ccc(-c2c(C(=O)OCC)oc3cc(O)c(CC)cc3c2=O)o1` showed a viability of 83.3%. Work on `CC(C)NC(=O)CSCc1ccccc1Cl` yielded a viability of 94.8%. `O=C(CSc1n[nH]c(-c2cccs2)n1)N1CCN(S(=O)(=O)c2ccccc2)CC1` gave a viability of 102%. Compound `O=S(=O)(c1ccc2ccccc2c1)N1CCCCC1` has a viability of 80.8%. `C=CCn1c(CC#N)nnc1N1CCOCC1` gave a viability of 109%. Compound `COc1ccc(OC)c(C2=NOC(C(=O)Nc3cccnc3)C2)c1` (stereo not given) has a viability of 88.9%.

Test: 384-well plate pilot, post-Golgi transport modulator project, inhibition of yeast transport mutant growth (AID 636)
Settings: absorbance 615 nm, about 18 h, stronger effect = higher value
In the case of `CCn1c(SCC(=O)Nc2nnc(C)s2)nnc1-c1ccncc1`, the inhibition is reported as -7.43% (inactive). In the case of `O=C1CN(Cc2ccccc2)C(=NCc2ccco2)S1`, the inhibition is reported as -6.49% (inactive). With `COc1ccc(NC(=O)c2cc(C(C)C)on2)c(OC)c1` the inhibition was 0.51% (inactive). In the case of `COc1ccc(N2CCN(CCCNC(=O)C3(S(=O)(=O)c4ccc(Cl)cc4)CC3)CC2)cc1`, the inhibition is reported as -0.65% (inactive). In the case of `O=c1oc2ccccc2c2c1ncn2-c1ccccc1`, the inhibition is reported as 0.52% (inactive). For `O=C(Cn1ncc2ccccc21)N1CCN(c2cccc(C(F)(F)F)c2)CC1`, the inhibition was -5.87% (inactive). In the case of `O=C(NCc1ccccn1)c1cccs1`, the inhibition is reported as -7.43% (inactive). For `O=C(NC1CCCC1)C1CC1c1ccccc1` (stereo not given), the inhibition was -6.13% (inactive). For `CCNc1nc(N2CCOCC2)nc(N(c2ccccc2)c2ccccc2)n1`, the inhibition was -3.55% (inactive). In the case of `Cc1ccc(S(=O)(=O)N(C)Cc2cc3ccccc3[nH]c2=O)cc1`, the inhibition is reported as 0.26% (inactive). For `COc1ccc(S(=O)(=O)N2CCN(CC(=O)Nc3ccc(C)c(F)c3)CC2)cc1`, the inhibition was -5.2% (inactive). With `CC(C)(C)C(=O)/C=C(\N)c1ccccn1` the inhibition was -1.04% (inactive). For `O=c1c2cc(N3CCOCC3)ccc2[nH]c(=S)n1CCCN1CCCCC1`, the inhibition was -4.59% (inactive). With `O=C(CC1CCS(=O)(=O)C1)Nc1ccc[nH]c1=O` (stereo not given) the inhibition was -4.74% (inactive). For `CCC(=O)c1ccc(OC(=O)c2ccc(Br)o2)cc1`, the inhibition was -4.67% (inactive). In the case of `CC1CCN(CCn2c(=S)[nH]c3ncccc3c2=O)CC1`, the inhibition is reported as -2.89% (inactive). With `CC(C)CC(=O)CN1C(=O)C2(OCCO2)c2ccccc21` the inhibition was -5.14% (inactive). With `CS(=O)(=O)c1ccc2nc(NC(=O)CCC(=O)c3cccs3)sc2c1` the inhibition was -1.05% (inactive). In the case of `O=S(=O)(NCc1cn2ccsc2n1)c1ccc2c(c1)OCCO2`, the inhibition is reported as -7.07% (inactive). For `CC1(CC(=O)O)C(=O)N=C2C=CC=CN21` (stereo not given), the inhibition was -4.93% (inactive). In the case of `CCN(CC)S(=O)(=O)c1cccc(-c2nnc(SCC(N)=O)n2CCc2ccccc2)c1`, the inhibition is reported as -2.21% (inactive). For `CC1(C)Cc2noc(N)c2C(C)(C)N1O`, the inhibition was -4.61% (inactive). With `CCOc1ccc(Cc2nn[nH]n2)cc1` the inhibition was -5.89% (inactive). For `CC(C)NC(=O)CSc1nnc(-c2ccc(C(C)(C)C)cc2)n1C`, the inhibition was -2.24% (inactive). With `C=CCC(NCc1ccco1)c1ccc(OC)cc1OC` (stereo not given) the inhibition was -4.08% (inactive). With `CCN(c1cccc(C(F)(F)F)c1)S(=O)(=O)c1ccc2c(c1)CCN2C(=O)C1CC1` the inhibition was -3.42% (inactive). With `COc1ccc(OC)c(S(=O)(=O)N2CCC(C(=O)NCC3CCCO3)CC2)c1` (stereo not given) the inhibition was -6.27% (inactive). With `Cn1c(COc2ccc(Cl)cc2)nnc1SCC(=O)NC1CCCCC1` the inhibition was 2.13% (inactive). With `CCN(c1c(C)n(C)n(-c2ccccc2)c1=O)S(C)(=O)=O` the inhibition was -6.76% (inactive). With `CCc1nc(N)c(C#N)c(-c2ccc(OC)c(OC)c2)c1C` the inhibition was -6.93% (inactive). With `CSCCC(NC(=O)c1occc1C)C(=O)O` (stereo not given) the inhibition was -2.63% (inactive). In the case of `Cc1cccc(N2CCN(S(=O)(=O)c3ccc4c(c3)CCC(=O)N4)CC2C)c1` (stereo not given), the inhibition is reported as -5.13% (inactive). In the case of `c1cnn(-c2cc(N3CCOCC3)ncn2)c1`, the inhibition is reported as 4.47% (inactive). For `Cc1cccc(NC(=O)COc2ccc(Br)cc2)n1`, the inhibition was -5.19% (inactive). For `CCOC(=O)c1ccc(-c2c(C(=O)OCC)oc3cc(O)c(CC)cc3c2=O)o1`, the inhibition was -3.42% (inactive). With `CC(C)NC(=O)CSCc1ccccc1Cl` the inhibition was -3.33% (inactive). For `O=C(CSc1n[nH]c(-c2cccs2)n1)N1CCN(S(=O)(=O)c2ccccc2)CC1`, the inhibition was 0.91% (inactive). For `O=S(=O)(c1ccc2ccccc2c1)N1CCCCC1`, the inhibition was -1.95% (inactive). With `C=CCn1c(CC#N)nnc1N1CCOCC1` the inhibition was -0.68% (inactive). For `COc1ccc(OC)c(C2=NOC(C(=O)Nc3cccnc3)C2)c1` (stereo not given), the inhibition was -1.97% (inactive).
